Source: PubChem BioAssay (NCI)
About 79,000 compounds went through this panel and 15% of them were active in at least one assay; those are over-represented in the sample as a whole. Calls of active or inactive are those of the source. Rule as the data show it: active = growth inhibition above about 70%; inactive = the rest.

How the values were obtained:
[1] = NCI Yeast Anticancer Drug Screen. Data for the rad52 strain (AID 147);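 also: 0% = growth of vehicle-treated control cultures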; conditions: S. cerevisiae rad52 mutant growth inhibition, hits give high values
In short: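 Measured: yeast growth inhibition. System: strain with a defined DNA damage repair alteration. Reference: vehicle-treated control cultures.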

[2] = NCI Yeast Anticancer Drug Screen. Data for the wt1 strain (AID 149);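 also: 0% = growth of vehicle-treated wt1 cultures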; conditions: S. cerevisiae wt1 strain (SPY 50644) growth inhibition, hits give high values
In short: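 Using yeast strain wt1, compound-induced growth inhibition was determined against vehicle-treated cultures.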

[3] = NCI Yeast Anticancer Drug Screen. Data for the mgt1 strain (AID 153); conditions: S. cerevisiae mgt1 mutant growth inhibition, hits give high values
In short: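 After exposure of the mgt1 yeast mutant to compound, growth was measured and reported as inhibition compared with vehicle controls.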

[4] = NCI Yeast Anticancer Drug Screen. Data for the rad50 strain (AID 155);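 also: 0% = growth of vehicle-only cultures of the same strain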; conditions: S. cerevisiae rad50 strain growth inhibition, hits give high values
In short: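 Relative growth inhibition (compound vs vehicle) was measured in yeast with a defined repair-gene alteration.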

[5] = NCI Yeast Anticancer Drug Screen. Data for the mec2-1 strain (AID 157); conditions: S. cerevisiae mec2-1 strain, hits give high values
In short: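 Test agents were screened against the mec2-1 yeast strain, with defined DNA repair or cell cycle alteration. Growth was scored as inhibition against vehicle-only controls.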

[6] = NCI Yeast Anticancer Drug Screen. Data for the sgs1 mgt1 strain (AID 161);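 also: 0% = growth of cultures given vehicle only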; conditions: S. cerevisiae sgs1 mgt1 strain, hits give high values
In short: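 Test agents were incubated with a DNA-repair-mutant yeast strain. Growth was then read and compared against vehicle-treated controls.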

[7] = NCI Yeast Anticancer Drug Screen. Data for the CLN2oe strain (AID 163);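 also: 0% = growth of vehicle-only control cultures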; conditions: S. cerevisiae CLN2oe strain, hits give high values
In short: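 Here, growth inhibition in a cell-cycle-altered yeast strain after compound exposure was quantified against vehicle control growth.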

[8] = NCI Yeast Anticancer Drug Screen. Data for the cln2 rad14 strain (AID 165);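 also: 0% = growth equal to vehicle treated cultures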; conditions: S. cerevisiae cln2 rad14 strain, hits give high values
In short: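 Growth of compound-exposed yeast (cln2 rad14 genotype) measured and expressed as inhibition relative to vehicle.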

[9] = NCI Yeast Anticancer Drug Screen. Data for the bub3 strain (AID 167); conditions: S. cerevisiae bub3 mutant strain, hits give high values
In short: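 Screening used yeast with an engineered genetic alteration affecting cell cycle control. Compound-exposed cultures were compared with vehicle cultures, and reduced growth was taken as inhibition.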

[10] = NCI Yeast Anticancer Drug Screen. Data for the wt2 strain (AID 169);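 also: 0% = growth of vehicle-treated yeast cultures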; conditions: S. cerevisiae wt2 strain growth inhibition, hits give high values
In short: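 Genetically defined yeast strains from a DNA-repair/cell-cycle panel were used. Compound-exposed yeast growth was measured, and the inhibition was calculated relative to vehicle treatment.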

[11] = NCI Yeast Anticancer Drug Screen. Data for the mlh1 strain (AID 171);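 also: 0% = growth of vehicle-treated control cultures of the same strain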; conditions: S. cerevisiae mlh1 strain growth inhibition, hits give high values
In short: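 Here the genetically defined yeast mutant is grown with each compound, and the extent to which its growth falls below that of vehicle-exposed cells is reported.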

[12] = NCI Yeast Anticancer Drug Screen. Data for the sgs1 strain (AID 173);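 also: 0% = growth of vehicle-only control cultures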; conditions: S. cerevisiae sgs1 mutant, hits give high values
In short: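 Relative growth inhibition, referenced to vehicle, was determined in a yeast strain with a defined alteration affecting DNA damage repair or cell cycle control after compound exposure.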

[13] = NCI Yeast Anticancer Drug Screen. Data for the mlh1 rad18 strain (AID 175); conditions: S. cerevisiae mlh1 rad18 strain growth inhibition, hits give high values
In short: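 In this whole-cell yeast screen, a strain with altered DNA damage repair is challenged with compound, and its growth is measured against matched vehicle-treated controls.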

[14] = NCI Yeast Anticancer Drug Screen. Data for the rad18 strain (AID 177); conditions: S. cerevisiae rad18 mutant growth inhibition, hits give high values
In short: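 Screen uses a yeast strain with a defined lesion in DNA damage repair; compound effect is read as loss of growth compared to untreated vehicle cultures.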

[15] = NCI Yeast Anticancer Drug Screen. Data for the rad14 strain (AID 159);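 also: 0% = growth of vehicle-treated control cultures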; conditions: S. cerevisiae rad14 strain growth inhibition, hits give high values
In short: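 Screen for anticancer potential: a yeast strain altered in DNA damage repair is grown with compound, and reduced growth is quantified against vehicle controls.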

[16] = at 5.0 µM (retest, dose inferred, filed as 0.5)
[17] = at 50.0 µM (retest, dose inferred, filed as 5.0)

Measured: growth inhibition

COc1ccc2nc3cccc([N+](=O)[O-])c3c(NCCCCCC(=O)O)c2c1
active: [1]; at 1.2 µM 87% | [1]; at 3.7 µM 96% | [1]; at 11.0 µM 97% | [1]; at 33.0 µM 98% | [1]; at 100.0 µM 98% | [2]; at 11.0 µM 93% | [2]; at 33.0 µM 98% | [2]; at 100.0 µM 98% | [3]; at 11.0 µM 91% | [3]; at 33.0 µM 97% | [3]; at 100.0 µM 99% | [4]; at 1.2 µM 84% | [4]; at 3.7 µM 94% | [4]; [16] 97% | [4]; at 11.0 µM 96% | [4]; at 33.0 µM 97% | [4]; [17] 98% | [4]; at 50.0 µM 87% | [4]; at 100.0 µM 97% | [5]; at 3.7 µM 96% | [5]; [16] 96% | [5]; at 11.0 µM 97% | [5]; at 33.0 µM 98% | [5]; [17] 99% | [5]; at 50.0 µM 91% | [5]; at 100.0 µM 99% | [6]; [16] 95% | [6]; [17] 99% | [6]; at 50.0 µM 82.7% | [7]; at 11.0 µM 91% | [7]; at 33.0 µM 97% | [7]; at 100.0 µM 98% | [8]; [16] 99% | [8]; [17] 99% | [8]; at 50.0 µM 88.8% | [9]; at 11.0 µM 96% | [9]; at 33.0 µM 97% | [9]; [17] 99% | [9]; at 50.0 µM 87.2% | [9]; at 100.0 µM 99% | [10]; at 11.0 µM 94% | [10]; at 33.0 µM 97% | [10]; at 100.0 µM 99% | [11]; at 11.0 µM 94% | [11]; at 33.0 µM 97% | [11]; at 100.0 µM 98% | [12]; at 1.2 µM 90% | [12]; at 3.7 µM 93% | [12]; at 11.0 µM 98% | [12]; at 33.0 µM 98% | [12]; at 100.0 µM 98% | [13]; [16] 97% | [13]; [17] 98% | [13]; at 50.0 µM 82.6% | [14]; at 1.2 µM 96% | [14]; at 3.7 µM 96% | [14]; at 11.0 µM 96% | [14]; at 33.0 µM 97% | [14]; at 100.0 µM 98%
inactive: [2]; at 1.2 µM 2% | [2]; at 3.7 µM 29% | [3]; at 1.2 µM 0% | [3]; at 3.7 µM 26% | [5]; at 1.2 µM 63% | [7]; at 1.2 µM 2% | [7]; at 3.7 µM 50% | [9]; at 1.2 µM -11% | [9]; at 3.7 µM 34% | [9]; [16] 2% | [10]; at 1.2 µM 6% | [10]; at 3.7 µM 42% | [11]; at 1.2 µM 23% | [11]; at 3.7 µM 63%

CCC(OC(C)=O)C1CC(C(C)C)CCC1C (stereo unspecified)
inactive: [1]; at 1.2 µM 1% | [1]; at 3.7 µM 2% | [1]; at 11.0 µM 4% | [1]; at 33.0 µM -73% | [1]; at 100.0 µM 22% | [2]; at 1.2 µM -1% | [2]; at 3.7 µM -1% | [2]; at 11.0 µM -2% | [2]; at 33.0 µM 2% | [2]; at 100.0 µM 44% | [3]; at 1.2 µM -1% | [3]; at 3.7 µM 0% | [3]; at 11.0 µM 0% | [3]; at 33.0 µM 5% | [4]; at 1.2 µM 4% | [4]; at 3.7 µM -43% | [4]; [16] 3% | [4]; at 11.0 µM 5% | [4]; at 33.0 µM 4% | [4]; [17] 9% | [4]; at 50.0 µM -15.1% | [4]; at 100.0 µM 53% | [5]; at 1.2 µM 2% | [5]; at 3.7 µM 3% | [5]; [16] 4% | [5]; at 11.0 µM 6% | [5]; at 33.0 µM 9% | [5]; [17] 34% | [5]; at 50.0 µM 24.2% | [15]; at 1.2 µM 0% | [15]; at 3.7 µM 0% | [15]; at 11.0 µM 5% | [15]; at 33.0 µM 17% | [6]; [16] -7% | [6]; [17] 39% | [6]; at 50.0 µM 21.8% | [7]; at 1.2 µM -4% | [7]; at 3.7 µM -5% | [7]; at 11.0 µM 2% | [7]; at 33.0 µM 0% | [7]; at 100.0 µM 5% | [8]; [16] 9% | [9]; at 1.2 µM -2% | [9]; at 3.7 µM -1% | [9]; [16] 0% | [9]; at 11.0 µM -3% | [9]; at 33.0 µM -2% | [9]; [17] 29% | [9]; at 50.0 µM 21.4% | [10]; at 1.2 µM -1% | [10]; at 3.7 µM 7% | [10]; at 11.0 µM 0% | [10]; at 33.0 µM -3% | [10]; at 100.0 µM 40% | [11]; at 1.2 µM 0% | [11]; at 3.7 µM 1% | [11]; at 11.0 µM 4% | [11]; at 33.0 µM 8% | [11]; at 100.0 µM 54% | [12]; at 1.2 µM -1% | [12]; at 3.7 µM 1% | [12]; at 11.0 µM 6% | [12]; at 33.0 µM 18% | [13]; [16] -1% | [13]; [17] 19% | [13]; at 50.0 µM 27.6% | [14]; at 1.2 µM 2% | [14]; at 3.7 µM 2% | [14]; at 11.0 µM 4% | [14]; at 33.0 µM 11%
active: [3]; at 100.0 µM 82% | [5]; at 100.0 µM 76% | [15]; at 100.0 µM 99% | [8]; [17] 73% | [8]; at 50.0 µM 72.2% | [9]; at 100.0 µM 84% | [12]; at 100.0 µM 95% | [14]; at 100.0 µM 83%
